This is an account of results in PubChem BioAssay (NCI).

Molecules are shown by their SMILES. This is part of a sample that, as a whole, favours compounds with a hit. Of some 79,000 tested, about 15% had one in any assay. Unmarked numbers belong to inactive results. The source made the active and inactive calls. Rule as the data show it: active = growth inhibition above about 70%; inactive = the rest.

The nature of experiment [1]: NCI Yeast Anticancer Drug Screen. Data for the rad50 strain (AID 155).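 Also: 0% = growth of vehicle-only cultures of the same strain.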 As to conditions: S. cerevisiae rad50 strain growth inhibition, active compounds read high. The procedure, abridged: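 Vehicle-treated cultures provide the reference for the growth inhibition reported for compound-exposed, repair-deficient yeast.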
Experiment [2] in a line: NCI Yeast Anticancer Drug Screen. Data for the mec2-1 strain (AID 157). As to conditions: S. cerevisiae mec2-1 strain, active compounds read high. The procedure, abridged: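 Vehicle-treated cultures served as reference for growth inhibition of compound-exposed mec2-1 yeast.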
A short description of experiment [3]: NCI Yeast Anticancer Drug Screen. Data for the sgs1 mgt1 strain (AID 161).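 Also: 0% = growth of cultures given vehicle only.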 Conditions: S. cerevisiae sgs1 mgt1 strain, active compounds read high. The procedure, abridged: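 Read-out: growth inhibition vs vehicle controls. Cells: mutant yeast strain deficient in DNA damage repair.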
Experiment [4] can be described thus: NCI Yeast Anticancer Drug Screen. Data for the cln2 rad14 strain (AID 165).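 Also: 0% = growth equal to vehicle treated cultures.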 Conditions: S. cerevisiae cln2 rad14 strain, active compounds read high. The gist of the method: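 Each compound was tested on cln2 rad14 yeast. Inhibition of growth was calculated against vehicle-exposed controls.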
Experiment [5] is described as follows: NCI Yeast Anticancer Drug Screen. Data for the bub3 strain (AID 167). Conditions: S. cerevisiae bub3 mutant strain, active compounds read high. The gist of the method:
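Mutant yeast screening strain plus compound; vehicle-treated cultures serve as the 0% inhibition reference.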

Experiment [6] can be described thus: NCI Yeast Anticancer Drug Screen. Data for the mlh1 rad18 strain (AID 175). Conditions: S. cerevisiae mlh1 rad18 strain growth inhibition, active compounds read high. The gist of the method: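 Vehicle-treated cultures served as the reference for growth inhibition in a yeast strain carrying DNA damage repair alterations exposed to each compound.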
[7] abbreviates: at 5.0 µM (retest, dose inferred, filed as 0.5).
[8] abbreviates: at 50.0 µM (retest, dose inferred, filed as 5.0).

Consider `S=C(CSc1ccccc1)Nc1cccc2ccccc12`, for which the growth inhibition is 15% in experiment [1] (setting [7]); 82% (active) in experiment [1] (setting [8]); 77% (active) in experiment [1] (at 50.0 µM); -12% in experiment [2] (setting [7]); 51% in experiment [2] (setting [8]); 28.4% in experiment [2] (at 50.0 µM). For the same compound, the growth inhibition is -4% in experiment [3] (setting [7]); 67% in experiment [3] (setting [8]); 31.3% in experiment [3] (at 50.0 µM); -11% in experiment [4] (setting [7]); 72% (active) in experiment [4] (setting [8]); 58.5% in experiment [4] (at 50.0 µM). Moreover, the growth inhibition in experiment [5] (setting [7]) was 4%; in experiment [5] (setting [8]) it was 81% (active); in experiment [5] (at 50.0 µM), 81.7% (active); in experiment [6] (setting [7]) it was 1%; in experiment [6] (setting [8]), 81% (active); in experiment [6] (at 50.0 µM), 79.5% (active).

Consider `Cc1nc(Nc2ccc(Cl)cc2)sc1C(=O)Nc1cccc2c(=O)[nH][nH]c(=O)c12`, for which the growth inhibition was 13% in experiment [1] (setting [7]); 13% in experiment [1] (setting [8]); 83% (active) in experiment [1] (at 50.0 µM); 6% in experiment [2] (setting [7]); 6% in experiment [2] (setting [8]); 90.8% (active) in experiment [2] (at 50.0 µM). Besides, the growth inhibition in experiment [3] (setting [7]) was 9%; in experiment [3] (setting [8]), 9%; in experiment [3] (at 50.0 µM), 91% (active); in experiment [4] (setting [7]), 3%; in experiment [4] (setting [8]), 3%; in experiment [4] (at 50.0 µM), 87.5% (active). Moreover, the growth inhibition in experiment [5] (setting [7]) is 11%; in experiment [5] (setting [8]), 11%; in experiment [5] (at 50.0 µM) it was 91.1% (active); in experiment [6] (setting [7]) it was 14%; in experiment [6] (setting [8]), 14%; in experiment [6] (at 50.0 µM), 89.7% (active).

Turning to `CSc1nc(C)cc(SCc2ccc(Cl)cc2Cl)n1`, the growth inhibition in experiment [1] (setting [7]) is -3%; in experiment [1] (setting [8]), 4%; in experiment [1] (at 50.0 µM) it was -20.9%; in experiment [2] (setting [7]), -3%; in experiment [2] (setting [8]), -7%; in experiment [2] (at 50.0 µM) it was -20.6%. Also, the growth inhibition is -2% in experiment [3] (setting [7]); 8% in experiment [3] (setting [8]); -0.95% in experiment [3] (at 50.0 µM); 2% in experiment [4] (setting [7]); -1% in experiment [4] (setting [8]); -36.7% in experiment [4] (at 50.0 µM). Moreover, the growth inhibition in experiment [5] (setting [7]) was 2%; in experiment [5] (setting [8]) it was 18%; in experiment [5] (at 50.0 µM), 75% (active); in experiment [6] (setting [7]), -2%; in experiment [6] (setting [8]) it was 21%; in experiment [6] (at 50.0 µM), -25.4%.

On to `Cc1ccc(NN)cc1`, for which the growth inhibition is 23% in experiment [1] (setting [7]); 97% (active) in experiment [1] (setting [8]); 83.8% (active) in experiment [1] (at 50.0 µM); 0% in experiment [2] (setting [7]); 69% in experiment [2] (setting [8]); 40.7% in experiment [2] (at 50.0 µM). Besides, the growth inhibition is 26% in experiment [3] (setting [7]); 46% in experiment [3] (setting [8]); 70.3% (active) in experiment [3] (at 50.0 µM); 4% in experiment [4] (setting [7]); 75% (active) in experiment [4] (setting [8]); 21.1% in experiment [4] (at 50.0 µM). The growth inhibition in experiment [5] (setting [7]) is 3%; in experiment [5] (setting [8]), 96% (active); in experiment [5] (at 50.0 µM) it was 52.6%; in experiment [6] (setting [7]) it was 11%; in experiment [6] (setting [8]) it was 94% (active); in experiment [6] (at 50.0 µM), 80.5% (active).

For the compound `CCCCOCN(CC(CC)CCCC)CC(CC)CCCC` (stereo unspecified), the growth inhibition in experiment [1] (setting [7]) was 4%; in experiment [1] (setting [8]) it was 15%; in experiment [1] (at 50.0 µM) it was 26%; in experiment [2] (setting [7]), 3%; in experiment [2] (setting [8]), 14%; in experiment [2] (at 50.0 µM) it was 12.8%. The growth inhibition in experiment [3] (setting [7]) is 1%; in experiment [3] (setting [8]), 29%; in experiment [3] (at 50.0 µM), 73.4% (active); in experiment [4] (setting [7]) it was 4%; in experiment [4] (setting [8]) it was 10%; in experiment [4] (at 50.0 µM), 5.3%. The growth inhibition in experiment [5] (setting [7]) is 1%; in experiment [5] (setting [8]), 20%; in experiment [5] (at 50.0 µM), 18.9%; in experiment [6] (setting [7]) it was -4%; in experiment [6] (setting [8]) it was 37%; in experiment [6] (at 50.0 µM), 52.1%.

`CN(C)c1ccc(/C=C/c2ccnc3ccccc23)cc1Cl`: the growth inhibition in experiment [1] (setting [7]) was 23%; in experiment [1] (setting [8]), 95% (active); in experiment [1] (at 50.0 µM), -10.1%; in experiment [2] (setting [7]) it was 4%; in experiment [2] (setting [8]), 97% (active); in experiment [2] (at 50.0 µM), -4.1%. Also, the growth inhibition in experiment [3] (setting [7]) is 0%; in experiment [3] (setting [8]), 97% (active); in experiment [3] (at 50.0 µM), 66.8%; in experiment [4] (setting [7]), -6%; in experiment [4] (setting [8]), 94% (active); in experiment [4] (at 50.0 µM) it was -12.6%. The growth inhibition in experiment [5] (setting [7]) was 2%; in experiment [5] (setting [8]), 97% (active); in experiment [5] (at 50.0 µM), 29.4%; in experiment [6] (setting [7]), -3%; in experiment [6] (setting [8]), 95% (active); in experiment [6] (at 50.0 µM), 5.25%.

Turning to `CCCCCCCCc1cc[n+](C2=C([O-])c3ccccc3C(=O)C2=O)cc1`, the growth inhibition in experiment [1] (setting [7]) is 99% (active); in experiment [1] (setting [8]), 97% (active); in experiment [1] (at 50.0 µM), 98.8% (active); in experiment [2] (setting [7]) it was 100% (active); in experiment [2] (setting [8]) it was 93% (active); in experiment [2] (at 50.0 µM) it was 98.2% (active). Moreover, the growth inhibition in experiment [3] (setting [7]) was 100% (active); in experiment [3] (setting [8]) it was 98% (active); in experiment [3] (at 50.0 µM), 99% (active); in experiment [4] (setting [7]) it was 99% (active); in experiment [4] (setting [8]), 95% (active); in experiment [4] (at 50.0 µM) it was 98.5% (active). Moreover, the growth inhibition was 99% (active) in experiment [5] (setting [7]); 99% (active) in experiment [5] (setting [8]); 98.8% (active) in experiment [5] (at 50.0 µM); 100% (active) in experiment [6] (setting [7]); 99% (active) in experiment [6] (setting [8]); 98.2% (active) in experiment [6] (at 50.0 µM).
